# According to PubChem BioAssay AID488969 (Vanderbilt High Throughput Screening Facility, 2010):
# The full ranking holds about 110,000 compounds; the median of “z-score” is about -0.1, and the highest 2% start at about 2. The sample as a whole holds a higher share of the highest values than the screen did. The source made the active and inactive calls.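 The calls were made as follows: active = z-score in the third read window above 3 or below -3; inactive = the rest.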
# Molecular target: Metabotropic glutamate receptor 8 (Rattus norvegicus) (UniProt P70579)
# Test: rat mGluR8 modulators via GIRK flux, primary screen, cell-based, thallium flux, HTS (AID 488969)
# Settings: HEK293 rat mGluR8, GIRK (G protein-gated inwardly rectifying potassium channel) thallium flux, FluoZin2; at 10 µM; stronger effect = higher value; submaximal glutamate (EC20) added with thallium
# Metabotropic glutamate receptor 8 (Rattus norvegicus), sequence (P70579 whole entry, looked up): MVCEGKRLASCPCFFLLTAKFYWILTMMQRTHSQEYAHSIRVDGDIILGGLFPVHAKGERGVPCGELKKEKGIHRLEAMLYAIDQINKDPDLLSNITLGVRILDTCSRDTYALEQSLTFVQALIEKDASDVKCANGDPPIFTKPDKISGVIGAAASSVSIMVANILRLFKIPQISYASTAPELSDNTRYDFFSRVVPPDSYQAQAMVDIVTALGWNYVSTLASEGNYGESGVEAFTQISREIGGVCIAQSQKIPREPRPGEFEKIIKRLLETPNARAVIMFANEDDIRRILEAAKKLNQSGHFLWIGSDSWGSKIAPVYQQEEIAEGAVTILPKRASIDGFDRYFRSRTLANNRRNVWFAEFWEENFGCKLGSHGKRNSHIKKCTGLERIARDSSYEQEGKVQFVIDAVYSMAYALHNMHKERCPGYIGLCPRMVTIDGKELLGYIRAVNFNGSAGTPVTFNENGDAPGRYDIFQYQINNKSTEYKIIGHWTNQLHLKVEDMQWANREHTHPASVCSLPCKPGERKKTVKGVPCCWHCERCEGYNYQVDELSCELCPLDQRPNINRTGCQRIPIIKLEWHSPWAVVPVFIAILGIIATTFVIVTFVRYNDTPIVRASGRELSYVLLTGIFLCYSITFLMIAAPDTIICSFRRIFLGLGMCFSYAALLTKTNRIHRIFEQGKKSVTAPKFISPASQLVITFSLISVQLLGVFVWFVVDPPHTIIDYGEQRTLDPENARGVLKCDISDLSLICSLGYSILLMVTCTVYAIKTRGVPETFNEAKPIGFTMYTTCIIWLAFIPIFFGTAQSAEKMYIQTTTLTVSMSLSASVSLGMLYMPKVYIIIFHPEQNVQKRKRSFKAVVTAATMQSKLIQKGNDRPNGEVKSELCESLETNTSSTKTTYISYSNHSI
row,Compound,z-score
1,Cc1cc(N2CCOCC2)nc2ccc(NC(=O)CCC(=O)N3CCC(C)CC3)cc12,0.27
2,CCOc1ccccc1CNS(=O)(=O)c1ccc2c(c1)oc(=O)n2C,-0.853
3,O=C(O)/C=C/c1cn(-c2ncc(C(F)(F)F)cc2Cl)c2ccccc12,-0.0759
4,NC(N)=NS(=O)(=O)c1ccc(NC(=S)NC(=O)c2sc3ccccc3c2Cl)cc1,0.0467
5,COc1ccc(NC(=O)C23CC4CC(C2)CC(n2cnc(Br)n2)(C4)C3)cc1Cl,-0.254
6,C=CCN(C(C)=O)C1CC(=O)N(c2ccc(OCCC)cc2)C1=O (configuration not stated),-0.00882
7,O=C(NC(=S)N1CCCCC1)C12CC3CC(CC(C3)C1)C2,5.6 (active)
8,O=C(C1CC(c2ccc(F)cc2)=NO1)N1CCCCC1 (configuration not stated),-0.0299
9,COC(=O)c1c(NC(C)=O)sc2c1CCCC2,-0.117
10,Cc1ccccc1NC(=S)NC(=O)CCc1ccccc1,2.94
11,Cc1nc(C)c(C(=O)Nc2ccccc2-c2ccccc2)o1,-0.0653
12,CC(C)N(Cc1nc(-c2ccccc2)no1)C(=O)CCCN1C(=O)c2ccccc2C1=O,-0.305
13,COc1ccc(CCNC(=O)CCSc2nc(-c3ccco3)cc(C(F)(F)F)n2)cc1OC,-2.59
14,Cn1c(N2CCN(C(=O)NC34CC5CC(CC(C5)C3)C4)CC2)nc2ccccc21,-0.317
15,CC(C)(C)c1nnc(N/N=C/c2ccccc2O)n(N)c1=O,-0.149
16,Cc1cc(-c2n[nH]c(=S)n2CC(C)C)cs1,-0.405
17,CCOC(=O)N1CCN(CC(=O)Nc2ccc(C)c(Br)c2)CC1,-0.241
18,CCOC(=O)c1ccc(Oc2nc(NC)nc(OC)n2)cc1,-0.524
19,CC(C)(C)/C(O)=C/c1nc2ccccc2[nH]c1=O,-0.317
20,O=C(NNC(=S)Nc1cccc(C(F)(F)F)c1)c1ccccc1Cl,0.86
21,O=C(O)C1C2C=CC(C2)C1C(=O)NCCc1ccncc1 (configuration not stated),0.718
22,COC(=O)c1cc2oc(C)cc2n1CC(=O)Nc1cc(C)cc(C)c1,-0.162
23,CCOc1ccc(NC(=O)c2cc3cc4ccc(OC)cc4nc3o2)cc1,0.334

row,Compound,z-score
1,CCOC(=O)C1CCN(C(=O)NC23CC4CC(CC(C4)C2)C3)CC1,3.31 (active)
2,COc1cc(OC)nc(NC(=O)CSc2nnc(-c3ccccc3)n2C2CCCCC2)n1,-0.277
3,CCOC(=O)NC(NC(=O)OCC)C(=O)c1ccccc1,-0.227
4,CCc1nn(-c2cc(Cl)ccc2OC)c2c1C(=O)CCC2,-0.275
5,CN1C2C=C3C(C#N)=C(N)C(C#N)(C#N)[C@@H](c4ccsc4)[C@@H]3C1CC2 (some centres not stated),4.01 (active)
6,Cc1c2ccccc2nc2c(F)c(NCCO)c(F)c(F)c12,-0.746
7,CCOc1ccc(C(=O)OCCN(CC)CC)cc1,0.374
8,CCOC(=O)c1ccc(S(=O)(=O)NCC(c2ccc(N(C)C)cc2)c2c[nH]c3ccccc23)cc1 (configuration not stated),0.201
9,O=C(c1ccccc1Cl)N1CCc2ccccc2C1,-1.42
10,O=C1c2cccc3c(N4CCCCC4)ccc(c23)C(=O)N1CCO,-0.897
11,COc1ccc(CNC(=O)C(NC(C)=O)C(=O)Nc2ccc(OC)cc2)cc1 (configuration not stated),-0.149
12,Cc1ccc(C)c(N2C(=O)CN=C2Nc2ccccc2Cl)c1,-0.307
13,CCn1c(/C=C2\C(=O)Nc3ccccc32)nc2ccccc2c1=O,-0.221
14,COC(=O)c1ccc2c(=O)n(CC3CCCO3)c(=S)[nH]c2c1 (configuration not stated),7.72 (active)
15,O=C(Nc1ccc(F)cc1)C(c1ccccc1)N1CCN(C(=O)c2ccco2)CC1 (configuration not stated),-0.404
16,Cc1cccc(NC(=S)NNC(=O)c2sccc2C)c1,2.13
17,CCN(CC)CCn1c(=S)[nH]c2cc(Cl)ccc2c1=O,1.41
18,CCC(C)(C(=O)NC1CCCCC1)N(C(=O)C1CCC(=O)N1)c1ccccc1 (configuration not stated),0.963
19,Cc1nc2ccc(NS(=O)(=O)c3ccc(C)c(C)c3)cc2s1,-0.187
20,Cc1nc2cc(C(=O)OCC(=O)Nc3ccc(C#N)cc3)ccc2n1-c1ccccc1,-0.0383
21,CCOc1ccc(C(=O)CC(=O)C(=O)NCCc2ccc(OC)c(OC)c2)cc1,-0.0424
22,CCCn1cc(NC(=O)C2CC(c3cccc(Br)c3)=NO2)cn1 (configuration not stated),-0.352
23,COc1ccccc1NC(=O)c1ccc(NC(=O)COC(=O)CC(NC(=O)c2ccccc2Cl)c2ccccc2)cc1 (configuration not stated),-0.112

row,Compound,z-score
1,COc1cccc(/C=N/NC(=O)CCn2nnc3ccccc32)c1,2.1
2,N#CCCn1cc(C(CC(=O)c2ccccc2)C(=O)O)c2ccccc21 (configuration not stated),-0.0596
3,CCOC(=O)c1c(C)nc2sc(C(N)=O)c(N)c2c1-c1ccccc1,-1.25
4,Cc1cccc(C)c1NC(=O)C(c1cccc([N+](=O)[O-])c1)N(C)C(=O)c1ccccn1 (configuration not stated),-0.125
5,CCCC(=O)NC(=S)NNC(=O)c1ccc([N+](=O)[O-])cc1,-0.394
6,Cc1c(N2C(=O)CS/C2=N\N=C\c2ccc(Br)cc2)c(=O)n(-c2ccccc2)n1C,-0.286
7,CC1CCC2(CC1)C(Nc1cccc(Cl)c1)=NC(=S)N2CC#N (configuration not stated),2.23
8,Cn1c(SCCOc2ccccc2Cl)nnc1-c1cccs1,-0.314
9,O=C(CCSc1ccccc1)N1CCN(C(=O)c2ccco2)CC1,-0.515
10,OC1CCCN(c2c3c(nc4cc(-c5cccc(Cl)c5)nn24)CCC3)C1 (configuration not stated),-0.591
11,C=C(C)C1CC=C(C)/C(=N/NC(=O)COc2ccccc2Cl)C1 (configuration not stated),12.4 (active)
12,COc1ccc(OC)c(/C=N/NC(=O)CC2C(=O)NN=C2C)c1 (configuration not stated),-0.12
13,CCOC(=O)c1cnc2cc3c(cn2c1=O)CCCC3,0.699
14,CC1=NN(C(=O)c2ccc(C)cc2)C(O)(C(F)(F)OC(F)(F)F)C1 (configuration not stated),-0.0203
15,CCc1ccc(NC(=S)NNC(=O)c2ccccc2OC(F)F)cc1,3.63 (active)
16,Cc1csc(NC(=O)CSc2nnc(CCNC(=O)c3ccc(Cl)c(Cl)c3)n2C)n1,-0.837
17,O=C(Nc1ccc(N2CCOCC2)cc1)C1CCCN(S(=O)(=O)c2cccc(C(F)(F)F)c2)C1 (configuration not stated),2.63
18,CCc1nnc(NC(=O)CSc2nnc(-c3c[nH]c4ccccc34)n2CC)s1,5.79 (active)
19,Cc1cccc(NC(=O)CSc2nsc(SCC(=O)Nc3cccc(C)c3)c2C#N)c1,-0.0761
20,O=C1c2ccccc2CC1(Cc1ccccc1)Cc1ccccc1,-0.201
21,O=[N+]([O-])c1ccc(Cl)c(S(=O)(=O)N2CCCCCC2)c1,-0.0418
22,CC(C)C(=O)OCC(=O)Nc1ccc(N=Nc2ccccc2)cc1,10.5 (active)
23,CC(C)CNC(=S)NC(=O)c1ccccc1Cl,8.99 (active)

row,Compound,z-score
1,CN(C)CCNC(=O)c1cc2c(s1)-c1ccccc1OC2,3.28 (active)
2,CCc1ccc(Nc2nnc(SCC(=O)N(C)CC(=O)Nc3ccccc3CC)s2)cc1,-0.439
3,CSc1nc(N2CCOCC2)c2c(c1C#N)CCCCC2,-0.315
4,COc1cc(NC(=O)CSCC(=O)Nc2cccc(C(F)(F)F)c2)c(Cl)cc1Cl,-0.193
5,Fc1ccc(NC(=S)N2CCCc3ccccc32)cc1,-0.143
6,Clc1cccc(/C=N/Nc2nc(Cl)nc3ccccc23)c1,-0.0962
7,CN(C)c1ccc(/C=C/C(=O)c2ccccc2)cc1[N+](=O)[O-],-0.207
8,CCOC(=O)CCSc1nc(C)c2cc(OC)ccc2n1,-0.0662
9,Cc1ccc(S(=O)(=O)NC(CC(C)C)C(=O)NCc2ccco2)cc1 (configuration not stated),0.0163
10,Cc1ccsc1/C=N/n1c(-c2ccccn2)n[nH]c1=S,-0.121
11,CC1CCc2nc(NC(=O)CN3CCOCC3)sc2C1 (configuration not stated),-0.313
12,O=C(Cn1c(SCc2ccccc2)nc2ccccc21)N1CCOCC1,-0.096
13,CC1CCN(CCCCOc2ccccc2Br)CC1,-0.0355
14,CCOc1ccc(N2C(=O)CC(SC(=NC)Nc3ccc(F)cc3)C2=O)cc1 (configuration not stated),3.7 (active)
15,CCOc1ccc(-c2cn3ccccc3n2)cc1[N+](=O)[O-],0.461
16,O=C(CNC(=S)NC(=O)c1ccccc1)c1ccccc1,0.079
17,CC(C)(C)CC(C)(C)NCC(O)COc1c(F)cc(Br)cc1F (configuration not stated),3.25 (active)
18,COc1ccc(/C=C2\C(=O)NC(=S)N2C(=O)c2ccc(F)cc2)cc1,3.14 (active)
19,N#Cc1c(N)c(C(=O)c2ccccc2)n2c1CCCC2,-0.142
20,O=C(O)CCCN1C(=O)C2C3CCC(O3)C2C1=O (configuration not stated),-0.35
21,Cc1ccc(C)n1-c1ccc(C(=O)NCC2CCCO2)cc1 (configuration not stated),-0.25
22,Cc1cc(C)nc(SCC(=O)c2c(N)n(C)c(=O)n(C)c2=O)n1,-0.282
23,CN1CCN(C(=O)Nc2cccc3ccccc23)CC1,3.3 (active)

row,Compound,z-score
1,Cc1ccc(Nc2cc(-n3cccn3)ncn2)c(C)c1,-0.35
2,Cc1ccc(-n2c(N)c(C(=O)N3CCN(C)CC3)sc2=S)cc1,0.948
3,Cc1cnc(NC(=O)CSc2ccccc2)s1,-0.175
4,CCc1ccc(-c2nc(NC(=S)NC(=O)c3cccs3)sc2C)cc1,0.595
5,COc1ccc(N2CCSC2C(=O)NN)cc1 (configuration not stated),2.09
6,CCOC(=O)c1cc(NC(=O)c2ccoc2C)cc(C(=O)OCC)c1,-2.39
7,Cc1ccsc1/C=N/n1c(COc2ccccc2)n[nH]c1=S,0.533
8,CCCCC(=O)Nc1ccc(C(=O)NNC(=O)c2ccc(C)c(Br)c2)cc1,-0.00519
9,Cc1nn(-c2cc(C)c3ccccc3n2)c2c1CCC2,0.557
10,C=C(C)CSc1nnc(CCNC(=O)OC(C)(C)C)o1,2.19
11,C=CC(=O)Nc1ccc(Br)cc1,0.0392
12,Nc1ccc(Sc2cnn(-c3ccccc3)c(=O)c2Cl)cc1,-2.01
13,CN(C)CCNS(=O)(=O)c1ccc(Cl)cc1,1.34
14,CCOC(=O)/C(=C/c1ccc(Cl)cc1)NC(=O)c1ccco1,-0.468
15,CCOC(=O)/C(C(N)=NC(C)C)=C(\O)c1ccccc1,0.0345
16,COc1ccc(NC(=O)c2ccc3snnc3c2)cc1,-0.112
17,O=C(Nc1cc(C(F)(F)F)ccc1N1CCOCC1)c1cn2ccccc2n1,-0.314
18,Cc1ccc(NC(=O)/C(C#N)=C/c2cc(C)n(-c3ccc(N4CCOCC4)c([N+](=O)[O-])c3)c2C)c(C)c1,-0.136
19,Cc1cc(NC(=O)Nc2ccccc2)n(-c2ccccc2)n1,10.5 (active)
20,Clc1ccc(CN2C3=NCCCN3c3ccccc32)cc1,0.436
